Source: PubChem
Most compounds without a hit are left out; they make up all but 17% or so of the library.
DT40 TDP1 no CPT – qHTS for Inhibitors of human tyrosyl-DNA phosphodiesterase 1 (TDP1): qHTS in cells in absence of CPT | DT40 Tdp1-/- hTDP1 cells, no CPT, ATP luminescence, 48 h | Potency, µM (doses to about 46.2 µM), usual class: inhibitors | actives 15% (n = 420,000); note: nearly all actives have a fitted effect of over 55% in size
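Readout: luminescence from CellTiter-Glo after 30 min in the dark at RT. Cells: DT40 Tdp1-/- with stable hTDP1, 400/well. Exposure: compounds alone, ≥48 hr, 37 °C.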
HepG2 tox-1 – kills HepG2 cells in TGF-b inhibitor counter-screen | AID 588856 | HepG2 CAGA-GFP viability, ATP luminescence, 18 h | Potency, µM (top dose mostly 46.1 µM), actives largely listed as cytotoxic | actives 0.76% (n = 410,000)
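HepG2 CAGA-GFP cells (1000/well, DMEM with 1% FBS) received compound, then TGF-beta at 500 pg/mL final, and were incubated 18 hours at 37 degrees C. Viability was read by CellTiter-Glo luminescence. Media-only wells were set as complete cell-killing and DMSO as no toxicity.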
ATXN viability – viability counter-screen for ATXN expression inhibitors; AID 651635; Potency, µM (top dose mostly 56.7 µM), hits mostly cytotoxic; actives 0.49% (n = 400,000); S2 cells (HEK-293 line with an ATXN2-luciferase reporter) viability, CellTiter-Fluor protease fluorescence, 24 h; note: nearly all actives have a fitted effect of over 40% in size
TGFb inhibitor – TGF-b pathway inhibition; Potency, µM (series often up to 46.1 µM), hits mostly inhibitors; AID 588855; actives 1.2% (n = 410,000); HepG2 CAGA-GFP TGF-b/SMAD3 reporter, GFP fluorescence, 18 h; TGF-beta stimulated, 500 pg/mL final; note: nearly all actives have a fitted effect of over 65% in size
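HEPG2 CAGA-GFP cells (1000/well, DMEM with 1% FBS) were pre-incubated 2 h at 37 degrees C, given compound by pin tool, then stimulated with TGF-beta at 500 pg/mL final for 18 h before per-cell GFP fluorescence imaging.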
TDP1 cell CPT – growth inhibition of DT40 Tdp1-/-;hTDP1 cells with camptothecin (screen for TDP1 inhibitors); actives 12% (n = 420,000); chicken DT40 Tdp1-/-;hTDP1 cells + 20 nM CPT, ATP luminescence, 48 h; Potency, µM (top dose mostly 46.2 µM), actives largely listed as inhibitors; AID 686979; note: nearly all actives have a fitted effect of over 55% in size
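Cell growth measured by CellTiter-Glo luminescence after a minimum 48 h, 37 C compound exposure with 20 nM CPT in Tdp1-knockout DT40 cells stably expressing hTDP1, seeded 400/well; qHTS titration format.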
ATXN2 expr inh – ATXN2 expression inhibition; HEK-293 ATXN2-luciferase reporter, luminescence, 24 h; Potency, µM (top dose mostly 57 µM), usual class: inhibitors; actives 0.72% (n = 360,000); AID 1745845; note: nearly all actives have a fitted effect of over 55% in size
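ATXN2-luciferase reporter cells (luciferase flanked by upstream and downstream ATXN2 gene portions) were treated 24 h at 37 °C with compounds at up to 57 uM. SteadyGlo luminescence gave expression; GF-AFC fluorescence gave viability.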
TGFb confirm – TGF-b pathway inhibition, cherry-pick retest; AID 720534; shares compounds with TGFb inhibitor; actives 63% (n = 1,600); Potency, µM (titrated, usually from 46.1 µM), actives largely listed as inhibitors; HepG2 CAGA-GFP TGF-b reporter, GFP fluorescence, 18 h; cells stimulated with TGF-beta, 500 pg/mL; note: nearly all actives have a fitted effect of over 65% in size
HepG2 tox-2 – HepG2 cytotoxicity, TGF-b inhibitor counterscreen; actives 27% (n = 1,600); shares compounds with TGFb inhibitor; HepG2 CAGA-GFP viability, ATP luminescence, 18 h; cells stimulated with TGF-beta, 500 pg/mL; Potency, µM (top dose mostly 46.1 µM), hits mostly inhibitors; note: nearly all actives have a fitted effect of over 70% in size
TGFb CCL64 inh – TGF-b inhibition, CCL64 orthogonal assay. shares compounds with TGFb inhibitor. actives 41% (n = 1,600). AID 720536. Potency, µM (series often up to 46.1 µM), usual class: inhibitors. CCL64 CAGA-GFP reporter, TGF-b stimulated, GFP fluorescence, 18 h; note: nearly all actives have a fitted effect of over 65% in size
COP TGFb inh – validation of TGF-b inhibitors in HepG2 COP promoter reporter | AID 720537 | shares compounds with TGFb inhibitor | HepG2 COP-GFP TGF-b reporter, GFP fluorescence, 18 h; cells stimulated by added recombinant TGF-beta | actives 3% (n = 1,600) | Potency, µM (doses to about 46.1 µM), most hits filed as inhibitors; note: nearly all actives have a fitted effect of over 70% in size
Each line names hits and unclear results; the compound was inactive in the other large screens (follow-up assays come after a bar, where shown). Calls come from the whole dose curve; as a rule, active = well fitted curve in the direction sought with a large enough effect; inconclusive = small, poorly fitted or top-dose-only effect, or another doubt; inactive = no such curve, though single readings can be large; an effect the other way counts as inactive or inconclusive.

NC(=O)c1sc(-c2ccsc2)cc1NS(=O)(=O)c1ccc(C(F)(F)F)cc1	DT40 TDP1 no CPT inconclusive, TGFb inhibitor inconclusive | TGFb confirm 23.1µM | HepG2 tox-2 inconclusive | TGFb CCL64 inh inconclusive | COP TGFb inh inactive
CCS(=O)(=O)N1CCN=C1SCc1cccnc1	TDP1 cell CPT inconclusive (no result: ATXN2 expr inh)
COc1ccc(N(C(=O)CCl)C(C(=O)NC2CCCCC2)c2cccnc2)cc1 (centres undefined)	DT40 TDP1 no CPT 2.31µM, HepG2 tox-1 11.2µM, ATXN viability 8.91µM, TGFb inhibitor 8.91µM, TDP1 cell CPT 3.26µM, ATXN2 expr inh 14.1µM | TGFb confirm 7.31µM | HepG2 tox-2 11.6µM | TGFb CCL64 inh 9.2µM | COP TGFb inh inconclusive
O=C(O)c1cc(-c2ccc(-c3c(-c4ccc5c(c4)OCO5)noc3-c3ccsc3)cc2)nc2ccccc12	DT40 TDP1 no CPT inconclusive, TGFb inhibitor inconclusive, TDP1 cell CPT inconclusive | TGFb confirm 16µM | HepG2 tox-2 inconclusive | TGFb CCL64 inh 18µM | COP TGFb inh inactive
O=C(Nc1cccc(N2CCC(NCc3cnn(-c4cccc(F)c4)c3)CC2)c1)c1ccncc1	DT40 TDP1 no CPT inconclusive, ATXN viability inconclusive (no result: HepG2 tox-1, TGFb inhibitor, ATXN2 expr inh)
O=C(Nc1ccccn1)c1ccc([N+](=O)[O-])o1	DT40 TDP1 no CPT 16.4µM, TGFb inhibitor 10µM, TDP1 cell CPT 16.4µM (no result: ATXN2 expr inh) | TGFb confirm 16.4µM | HepG2 tox-2 inconclusive | TGFb CCL64 inh inconclusive | COP TGFb inh inactive
COc1ccc(C(=O)Nc2ccc(Cl)c(S(=O)(=O)Nc3ccccc3OC)c2)cc1	DT40 TDP1 no CPT inconclusive, TGFb inhibitor inconclusive, TDP1 cell CPT inconclusive, ATXN2 expr inh inconclusive
CN(Cc1ccccc1)C(=O)c1[nH]cnc1C(=O)Nc1cccc(Cl)c1	DT40 TDP1 no CPT inconclusive, TGFb inhibitor inconclusive, TDP1 cell CPT inconclusive | TGFb confirm inconclusive | HepG2 tox-2 inconclusive | TGFb CCL64 inh inactive | COP TGFb inh inactive
CCOc1ccc(N2C(=O)CC(Cc3cc(C)cc(C)c3)C2=O)cc1 (centres undefined)	DT40 TDP1 no CPT inconclusive, ATXN viability inconclusive (no result: ATXN2 expr inh)
O=C(NC(Nc1nc2ccc([N+](=O)[O-])cc2s1)(C(F)(F)F)C(F)(F)F)c1ccccc1Cl	DT40 TDP1 no CPT 0.184µM, ATXN viability inconclusive, TGFb inhibitor 0.447µM, TDP1 cell CPT 0.326µM, ATXN2 expr inh inconclusive | TGFb confirm 0.92µM | HepG2 tox-2 1.03µM | TGFb CCL64 inh 1.46µM | COP TGFb inh inactive
CC(=O)c1cccc(NC(=O)/C=C/c2ccc([N+](=O)[O-])s2)c1	DT40 TDP1 no CPT 1.46µM, TGFb inhibitor 7.08µM, TDP1 cell CPT 1.3µM, ATXN2 expr inh inconclusive (no result: ATXN viability) | TGFb confirm 4.11µM | HepG2 tox-2 11.6µM | TGFb CCL64 inh 2.06µM | COP TGFb inh inactive
CCOC(=O)c1sc(N(Cc2ccccc2)C(=O)CSc2ncn[nH]2)nc1C	DT40 TDP1 no CPT inconclusive, TDP1 cell CPT inconclusive
CCOc1cc(/C=C(/NC(C)=O)C(=O)O)cc(Cl)c1OCc1cccc(Br)c1	none
COc1ccc(N2CCCC2)c(NC(=O)c2ccc([N+](=O)[O-])o2)c1	DT40 TDP1 no CPT 18.4µM, ATXN viability inconclusive, TGFb inhibitor 5.62µM, TDP1 cell CPT 7.31µM | TGFb confirm inconclusive | HepG2 tox-2 inconclusive | TGFb CCL64 inh inconclusive | COP TGFb inh inactive
Cc1cccc(N2CCN(C(=O)c3c(C)nn(Cc4ccccc4Cl)c3C)CC2)c1C	DT40 TDP1 no CPT 10.3µM, TGFb inhibitor 20µM, TDP1 cell CPT 9.2µM | TGFb confirm 10.3µM | HepG2 tox-2 inconclusive | TGFb CCL64 inh inconclusive | COP TGFb inh inactive
O=C(c1cnn(-c2ccccc2)c1-n1cccc1)N1CCN(C2CCCCC2)CC1	DT40 TDP1 no CPT inconclusive
Nc1cc2[nH]c(=O)c3ccccc3c2cc1[N+](=O)[O-]	DT40 TDP1 no CPT inconclusive, ATXN viability inconclusive, TGFb inhibitor 11.2µM, TDP1 cell CPT 23.1µM | TGFb confirm inconclusive | HepG2 tox-2 inconclusive | TGFb CCL64 inh inconclusive | COP TGFb inh inactive
Cc1ccn(CCC(=O)N2CCOc3ccc(C(O)C4CCCCC4)cc3C2)n1 (centres undefined)	DT40 TDP1 no CPT inconclusive, TDP1 cell CPT inconclusive (no result: HepG2 tox-1, TGFb inhibitor, ATXN2 expr inh)
COc1ccc(N(C(=O)CCl)C(C(=O)NCCc2ccccc2)c2cccs2)cc1Cl (centres undefined)	DT40 TDP1 no CPT 1.46µM, ATXN viability 1.41µM, TGFb inhibitor 7.94µM, TDP1 cell CPT 2.59µM, ATXN2 expr inh 1.78µM | TGFb confirm 4.61µM | HepG2 tox-2 5.17µM | TGFb CCL64 inh 2.06µM | COP TGFb inh 20.6µM
COc1ccccc1NC(=O)c1ccc([N+](=O)[O-])o1	DT40 TDP1 no CPT 16.4µM, HepG2 tox-1 12.6µM, TGFb inhibitor 2.82µM, TDP1 cell CPT 13µM | TGFb confirm inconclusive | HepG2 tox-2 inconclusive | TGFb CCL64 inh inconclusive | COP TGFb inh inactive
CC[C@]12c3[nH]c4ccc(Cl)cc4c3CCN1C(=O)[C@@H](CC(=O)NCc1cccc(C(F)(F)F)c1)C[C@@H]2C(=O)N1CCN(C(=O)C2CC2)CC1	DT40 TDP1 no CPT inconclusive, ATXN viability inconclusive, TGFb inhibitor 14.1µM, TDP1 cell CPT inconclusive, ATXN2 expr inh inconclusive | TGFb confirm inactive | HepG2 tox-2 inconclusive | TGFb CCL64 inh inconclusive | COP TGFb inh inactive
C/C(Cc1ccccc1)=N\NC(=O)CNC(=O)/C=C\c1ccccc1	none
CCCC(=O)NC(c1ccc(Cl)cc1)c1ccc2cccnc2c1O (centres undefined)	DT40 TDP1 no CPT 4.11µM, ATXN viability inconclusive, TGFb inhibitor inconclusive, TDP1 cell CPT 4.11µM, ATXN2 expr inh 7.08µM | TGFb confirm inconclusive | HepG2 tox-2 inconclusive | TGFb CCL64 inh 5.17µM | COP TGFb inh inactive
